Experimental data from PubChem BioAssay (Tox21).
Values joined by “and” are separate entries in the source; they are usually repeats but may differ in a detail not shown here. Equal entries are not always repeated. Records with an inconclusive call do not appear. Where a call stands in place of a potency, no number is given. Where a structure was tested more than once in an assay, its records may differ in their call. Active and inactive are the calls of the source. Calls follow the shape of the dose curve; as a rule, active = well fitted activation curve with a large enough effect in the repeat runs; inconclusive = weak or mixed curves; inactive = flat fitted curve, though single readings scatter.

assay: A CellTox Green Cytotoxicity Assay to monitor cytotoxicity in HepG2 cells - 24 hour (AID 1224878); conditions: CellTox Green fluorescence; series mostly up to 76.8 µM; cytotoxicity: at the top concentration; also: nearly all actives have a fitted effect of over 45% in size
Description: National Center for Advancing Translational Sciences [NCATS]
NIH Chemical Genomics Center [NCGC]
U.S. Environmental Protection Agency [EPA]
National Institutes of Environmental Health Sciences [NIEHS]
National Toxicology Program [NTP]
Cell-based models are critical for drug discovery. Determining the natural cytotoxic effects resulting from test compounds is an essential research activity. A CellTox Green Cytotoxicity Assay to monitor cytotoxicity in real time of continues cell culture during 40 hours of the compound treatment was used to screen Tox21 10K library compounds in HepG2 cells. CellTox Green Cytotoxicity Assay is a nonlytic, homogeneous, biofluorescent method to measure cytotoxicity in cell culture after experimental manipulation. The assay system uses a proprietary asymmetric cyanine dye that is excluded from viable cells but preferentially stains the dead cell's DNA. […] Viable cells produce no appreciable increases in fluorescence. Therefore, the fluorescence signal produced by the binding interaction with dead cell DNA is proportional to cytotoxicity.
The mixture of HepG2 cell suspension and reagents were dispensed at 600cells/6 ul/well in 1536-well tissue culture treated black solid bottom plates using a Multidrop dispenser. After the assay plates were incubated at a 37 C/5% CO2 incubator for 5 hours, 23 nL of compounds dissolved in DMSO, positive and negative controls was transferred to the assay plate by a pintool work station. The plates were incubated at 37 C for 40 hours. The fluorescence intensity were measured at 0h, 8h, 16h, 24h, 32h and 40h time points using ViewLux plate reader during compound treatment.
Potency is read from the fitted curve at half-maximal effect.

| SMILES | Potency | cytotoxicity |
| --- | --- | --- |
| CC(C)[C@@H]1CC[C@@H](C)CC1=O | inactive | – |
| CCO[Si](CCCNC(N)=O)(OCC)OCC | inactive | – |
| COc1cc([C@H]2Oc3cc([C@H]4Oc5cc(O)cc(O)c5C(=O)[C@@H]4O)ccc3O[C@@H]2CO)ccc1O | inactive and 21.3 µM (active) | – |
| CC(=O)OC(C)C | inactive | – |
| CN(Cc1cnc2nc(N)nc(N)c2n1)c1ccc(C(=O)N[C@@H](CCC(=O)O)C(=O)O)cc1 | inactive | – |
| O=C(O)CCCC(=O)O | inactive | – |
| CCC(Cc1c(I)cc(I)c(N)c1I)C(=O)O (stereo not given) | inactive | – |
| Brc1nc2ccccc2s1 | inactive | – |
| C=C[C@H]1CN2CC[C@H]1C[C@H]2[C@H](O)c1ccnc2ccc(OC)cc12 | – | 12.5% [at 35.3 µM] (inactive) |
| COC(=O)CC(=O)OC | inactive | – |
| CC1=CC(C)(C)Nc2ccccc21 | inactive | – |
| CCc1cccc2c3c([nH]c12)C(CC)(CC(=O)O)OCC3 (stereo not given) | inactive | – |
| Oc1c(Cl)ccc(Cl)c1Cl | inactive | – |
| CCCOCCO | inactive | – |
| Nc1ccc(N)c(Cl)c1 | inactive and 43.6 µM (active) | – |
| C[C@]12C=CC(=O)C=C1CC[C@H]1[C@@H]3C[C@@H](O)[C@](O)(C(=O)CO)[C@@]3(C)C[C@H](O)[C@@]12F | inactive | – |
| Cc1ccc2c(c1)C(=O)OC2=O | inactive | – |
| CC(C)=CCO | inactive | – |
| C[C@]12CC[C@@H]3c4ccc(O)cc4CC[C@H]3[C@@H]1CC[C@H]2O | inactive | – |
| O=C(O)COCCN1CCN(C(c2ccccc2)c2ccc(Cl)cc2)CC1 (stereo not given) | inactive | – |

| SMILES | Potency | cytotoxicity |
| --- | --- | --- |
| OCCNCCO | inactive | – |
| CN(C)CCCN1c2ccccc2Sc2ccc(Cl)cc21 | 38.9 µM (active) and 21.3 µM (active) | – |
| OC[C@H]1O[C@@H]2O[C@H]3[C@H](O)[C@@H](O)[C@@H](O[C@H]4[C@H](O)[C@@H](O)[C@@H](O[C@H]5[C@H](O)[C@@H](O)[C@@H](O[C@H]6[C@H](O)[C@@H](O)[C@@H](O[C@H]7[C@H](O)[C@@H](O)[C@@H](O[C@H]1[C@H](O)[C@H]2O)O[C@@H]7CO)O[C@@H]6CO)O[C@@H]5CO)O[C@@H]4CO)O[C@@H]3CO | inactive | – |
| COCCOCCOCCO | inactive | – |
| NC[C@H](O)c1ccc(O)c(O)c1 | inactive | – |
| C=CC(=O)OCCCC | inactive | – |
| CCOC(=O)C(C)Oc1ccc(Oc2cnc3cc(Cl)ccc3n2)cc1 (stereo not given) | inactive | – |
| Nc1ccc(O)c(N)c1 | inactive | – |
| C[C@]12CC[C@@H]3c4ccc(O)cc4CC[C@H]3[C@@H]1CC[C@@H]2O | inactive | – |
| Cc1ccc(N)c([N+](=O)[O-])c1 | inactive | – |
| FC(F)(F)C(Cl)Br (stereo not given) | inactive | – |
| Cc1ccc(C)c(O)c1 | inactive | – |
| C[N+](C)(C)CCO | inactive | – |
| O=C(O)CCCCCCCCCCCC(=O)O | – | -6.05% (inactive) |
| IC(I)I | inactive | – |
| CCCCCCC(C)O (stereo not given) | inactive | – |
| [Na+] | – | -6.62% (inactive) |
| C=CCCCCCCCCCC | inactive | – |
| CC(=O)O[C@]1(C(C)=O)CC[C@H]2[C@@H]3C=C(C)C4=CC(=O)CC[C@]4(C)[C@H]3CC[C@@]21C | inactive | – |
| Cc1ccc(S(=O)(=O)NCl)cc1 | inactive | – |
